The campaign covered roughly 320,000 compounds. About 1,200 (0.38%) were called active. The entries come from a sample that favours actives as a whole. Values without a mark were called inactive.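 How the source made its calls: active means inhibition above the screen-wide mean plus 3 SD, limit set per campaign (cut at about 26% in these data); inactive means the rest.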

The target in this experiment is Acyl-protein thioesterase 2 (Homo sapiens) (UniProt O95372). In words: inhibition of human lysophospholipase 2 – biochemical, fluorescence polarization, FP-Rh probe ABPP, counter-screen for PME1 inhibitor project, primary screen (AID 2177).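 Further: 0% = LYPLA2 with DMSO and 100% = wells lacking LYPLA2 enzyme.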 The settings on record: recombinant LYPLA2, FP-Rh probe fluorescence polarization; at 5.9 µM; active compounds read high. In general terms: Fluorescence polarisation rises when a labelled molecule tumbles more slowly, as on binding a larger partner.
Sequence of Acyl-protein thioesterase 2 (Homo sapiens) (O95372 whole entry, looked up): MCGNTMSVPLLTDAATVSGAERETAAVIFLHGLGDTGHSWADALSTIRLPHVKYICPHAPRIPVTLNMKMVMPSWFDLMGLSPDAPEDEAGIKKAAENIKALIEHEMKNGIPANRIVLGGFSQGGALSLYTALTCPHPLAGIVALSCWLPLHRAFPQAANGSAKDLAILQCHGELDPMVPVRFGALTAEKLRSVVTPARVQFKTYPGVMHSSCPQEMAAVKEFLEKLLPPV
Broadly, the inhibition is the change of the read-out against control, counted positive when it falls. As to `Cc1ccc(Cl)cc1NC(=O)C1CCCN(c2cnccn2)C1` (configuration not stated), the inhibition was -0.03%.

Consider `CCOc1[nH]n(-c2ccc(Cl)cc2)c(=O)c1C=Nc1ccc(O)cc1`, for which the inhibition is 3.53%.

In the case of `COc1cccc(-c2nc(CS(=O)CC(=O)NCc3ccc(F)cc3)c(C)o2)c1` (configuration not stated), the inhibition was 10.6%.

Take `COc1ccc(CCNc2nc(-c3cccc(NC(C)=O)c3)cs2)cc1OC`: the inhibition is 31.9% (active).

As for `COc1ccc(NC(=O)COC(=O)c2ccc(NS(=O)(=O)/C=C/c3ccccc3)cc2)cc1`, the inhibition is -12%.

Regarding `Nc1nnc(SCC(=O)NC2CCCc3ccccc32)s1` (configuration not stated), the inhibition was -1.96%.

For `CCC1CCCCN1C(=O)CSc1nc2c(c(=O)n(C)c(=O)n2C)n1C` (configuration not stated), the inhibition was 1.22%.

Turning to `O=S(=O)(Nc1ccc(Cl)cn1)c1cnc(Cl)c(Br)c1`, the inhibition was 2.67%.

With `COc1cccc(C(=O)Nc2nnc(S(=O)(=O)N3CCOCC3)s2)c1`, the inhibition was -0.08%.

For `COc1ccc(C(=O)OCC(=O)NC(=O)CCSc2ccccc2)cc1`, the inhibition was 28.6% (active).

With `COc1ccc(C2(CNC(=O)C(c3ccccc3)c3ccccc3)CCOCC2)cc1OC`, the inhibition is 0.76%.

Consider `OC(COc1ccc2c(c1)CCC2)CN1CCN(c2cccc(Cl)c2)CC1` (configuration not stated), for which the inhibition is 20.1%.

For `c1ccc(-c2ccnc3nc(-n4cccc4)nn23)cc1`, the inhibition was 5.32%.

`Cc1ccc(S(=O)(=O)N(C)CC(=O)OCC(=O)N2CC(=O)Nc3ccccc32)cc1`: the inhibition is 2.05%.

On to `O=C(Cc1ccccn1)c1ccc(O)cc1O`, for which the inhibition was -2.59%.

On to `Cc1cc(C)c(S(=O)(=O)N2CCC(C(=O)OCc3c(C)noc3C)CC2)c(C)c1`, for which the inhibition is 5.23%.

As for `CCC(C)CCN1CCN=C1N(C)C` (configuration not stated), the inhibition is 8.55%.

In the case of `Cc1ccccc1NC(=O)CSC1=NCCN1`, the inhibition is 0.07%.

On to `CC(C)CNC(=O)C(=O)NCC(c1ccc2c(c1)OCO2)N1CCOCC1` (configuration not stated), for which the inhibition is 6.19%.

Turning to `COc1ccccc1N1CCC(N2CCN(CC(C)(C)C)C(CCO)C2)CC1` (configuration not stated), the inhibition was -1.78%.

Regarding `CCOCCCN(C)C1CCN(C(=O)c2oc3ccccc3c2NC(=O)COc2cccc(C)c2)CC1`, the inhibition was -6.18%.

`COc1ccc(N2CC(C(=O)NCCN3C(=O)S/C(=C\c4cccnc4)C3=O)CC2=O)c(OC)c1` (configuration not stated): the inhibition is 57.6% (active).

Consider `Nc1[nH][nH]c(=O)c1N=Nc1ccc2c(c1)OCO2`, for which the inhibition is 28.4% (active).

For `Cc1cc(SCC(=O)NCCN2C(=O)CSC2=O)nc2ccccc12`, the inhibition was -4.03%.

On to `CC[N+](C)(CC)CCC[n+]1c(-c2ccccc2)c2cc(N)ccc2c2ccc(N)cc21`, for which the inhibition is 72.4% (active).

Consider `CN1CCN(c2ccc(S(=O)(=O)N3CCOCC3)cc2NC(=O)CCc2ccccc2)CC1`, for which the inhibition was 6.09%.

Regarding `COc1ccc(N2CCN(C(=O)c3ccc(N4CCCCS4(=O)=O)cc3)CC2)cc1`, the inhibition was 63% (active).

On to `CCOc1ncccc1C(=O)N(CC)CC(=O)Nc1ccc(NC(C)=O)cc1`, for which the inhibition was -2.58%.

With `COc1cnn(-c2ccc([N+](=O)[O-])cc2)c(=O)c1Cl`, the inhibition is 6.75%.

Consider `COc1ccc(N2CCN(C(=O)c3ccc4c(Cl)c5c(nc4c3)CCCC5)CC2)cc1`, for which the inhibition is 7.7%.

With `COCCn1c(SCC(=O)c2[nH]c(C)c(C(C)=O)c2C)nc2ccccc2c1=O`, the inhibition was -1.43%.

Regarding `Cc1onc(C(=O)Nc2ccc3c(c2)OCO3)c1[N+](=O)[O-]`, the inhibition is 7.4%.

Turning to `O=C(NCCSCc1ccccc1)c1ccc(Cl)c(S(=O)(=O)N2CCOCC2)c1`, the inhibition was 1.96%.

As for `O=C(Nc1ccccc1F)c1ccc(Cn2cc(Br)cn2)cc1`, the inhibition is -5.94%.

As to `O=C(Nc1ccc(N2CCN(C(=O)c3cccs3)CC2)cc1)c1cccnc1Cl`, the inhibition is 35.9% (active).

For `O=c1c(-c2ccc3c(c2)OCCO3)c(C(F)(F)F)oc2cc(O)cc(O)c12`, the inhibition was 3.69%.

With `CCC(=O)c1ccc(OCC(O)CN2CCN(c3cccc(C(F)(F)F)c3)CC2)cc1` (configuration not stated), the inhibition was 64.8% (active).

As for `O=[N+]([O-])c1ccc(F)cc1Oc1nc(-c2cccnc2)nc2ccccc12`, the inhibition is -3.66%.

Take `CCOc1ccc(C(=O)NC(=S)Nc2ccc(N3CCOCC3)c(Cl)c2)cc1[N+](=O)[O-]`: the inhibition is 26.8% (active).

Turning to `Cc1ccc(/C=N/NC(=O)COc2ccccc2-c2ccccc2)cc1`, the inhibition was 2.18%.

Regarding `O=c1[nH]c2cccnc2n1-c1ccc([N+](=O)[O-])cc1`, the inhibition was 0.99%.

For `O=C(CCCC(=O)N1CCN(c2cccc(Cl)c2)CC1)c1ccccc1`, the inhibition was 24.1%.

For the molecule `CCC(C)NC(=O)c1ccc(NC(=O)CC2SC(N3CCCCC3)=NC2=O)cc1` (configuration not stated), the inhibition is -2.2%.

Take `CC(=O)N1c2ccc(S(=O)(=O)N3CCC(C(=O)NC4CCCCC4C)CC3)cc2CC1C` (configuration not stated): the inhibition is -1.87%.

With `Cc1[nH]c2ccccc2c1C(=O)C(C)Sc1nnc(C2CC2)o1` (configuration not stated), the inhibition is 1.82%.

As for `CC(=O)N1c2ccc(S(=O)(=O)N3CCC(C(=O)N4CCN(c5ccccc5)CC4)CC3)cc2CC1C` (configuration not stated), the inhibition is 58% (active).

On to `COC(=O)/C(=C1\Oc2ccc(C(C)(C)C)cc2S1)C(F)(F)F`, for which the inhibition is -3.77%.

With `Cc1c(CC(=O)NCC(=O)NCC(=O)O)c(=O)oc2cc3oc4c(c3cc12)CCCC4`, the inhibition was 4.77%.

`CN(CCc1ccccn1)C(=O)c1ccc(OC2CCN(CCc3ccccc3)CC2)cc1`: the inhibition was 33.7% (active).

As to `CCCn1c(NC(=O)C23CC4CC(CC(O)(C4)C2)C3)nc2ccccc21`, the inhibition was -2.06%.

In the case of `O=C(CSCc1ccc([N+](=O)[O-])cc1)Nc1cccc(C(=O)Nc2ccccc2C(=O)O)c1`, the inhibition was -6.72%.

As for `N#Cc1cc([N+](=O)[O-])ccc1Oc1cccc(/C=N/NC(=O)c2ccc(Cl)cc2)c1`, the inhibition was 36.9% (active).

For the molecule `O=C(Cc1ccc(Br)cc1)NCCN1CCOCC1`, the inhibition is 4.15%.

With `Cc1c(C)c2ccc(OCC(=O)N3CCN(c4cccc(Cl)c4)CC3)cc2oc1=O`, the inhibition was 49.8% (active).

Turning to `O=C(CNc1ccc(F)cc1F)NC(=O)NCc1ccco1`, the inhibition is -3.47%.

On to `Cc1ccc(S(=O)(=O)N(CC(=O)NCc2ccco2)c2ccccc2C)cc1`, for which the inhibition is -4.36%.

Consider `CCN(CC(=O)Nc1ccccc1OC)C(=O)CC1CC2CCC1C2` (configuration not stated), for which the inhibition was 4.24%.

With `O=C(c1ccc2c(c1)OCO2)N1CCOCC1`, the inhibition was 2.23%.

Turning to `COc1ccccc1NC(=O)CSc1nnc(CNC(=O)c2ccccc2F)o1`, the inhibition was -2.81%.

As for `CCOC(=O)N1CCN(C(=O)Cc2ccc(-n3c(=S)[nH]c4ccccc4c3=O)cc2)CC1`, the inhibition was 3.58%.

For `C[C@@H](NC(=O)OC(C)(C)C)c1nnc(S(=O)(=O)Cc2ccccc2)o1`, the inhibition was -2.33%.

In the case of `O=C(O)c1ccc(/C=N/NC(=S)NCc2ccccc2)cc1`, the inhibition was -7.47%.

With `CCN(CC)CCNC(=O)Cn1cnc2sc(C)c(S(=O)(=O)N3CCOCC3)c2c1=O`, the inhibition was -2.7%.

`CCN(C(=O)C1CCCN(c2nc(-c3ccc(OC)cc3)no2)C1)c1ccc(OC)cc1` (configuration not stated): the inhibition is 1.52%.

Regarding `CC1CC(NC(=O)/C(C#N)=C/c2ccc[nH]2)CC(C)(C)C1` (configuration not stated), the inhibition was 0.74%.

With `Cc1nn2c(=O)cc(COC(=O)c3ccc(NC(=O)C(C)(C)C)cc3)nc2s1`, the inhibition was 31.4% (active).

Consider `CCOC(=O)c1c(-c2ccccc2)oc2ccc(OCC(=O)NN)cc12`, for which the inhibition is -13%.

On to `O=S(=O)(Nc1ccc2[nH]ncc2c1)c1ccccc1Cl`, for which the inhibition is -3.28%.

Regarding `O=C(c1ccc2c(c1)N(Cc1ccc(F)cc1)C(=O)c1ccccc1S2(=O)=O)N1CCN(c2ccccn2)CC1`, the inhibition was 1.84%.

In the case of `O=C(COC(=O)c1cc([N+](=O)[O-])ccc1NCc1ccccc1)NC1CCCCC1`, the inhibition is 12%.

Take `O=[N+]([O-])c1ccc(Oc2ccc(F)cc2Br)c2ccncc12`: the inhibition was 41.4% (active).

For `Cc1cccc(C(=O)NC(=S)N2CCN(c3ccc([N+](=O)[O-])cc3)CC2)c1`, the inhibition was 0.8%.

Turning to `CCc1ccc(C2C(C#N)=C(N)Oc3n[nH]c(CC(=O)OC)c32)cc1` (configuration not stated), the inhibition was 5.23%.

As for `Cn1nc(C(F)(F)F)c2cc(NC(=O)OCC(C)(C)C)sc21`, the inhibition was -2.17%.

Consider `CCOC(=O)N1CCN(S(=O)(=O)c2ccc3c(c2)C(C)C(=O)N3)CC1` (configuration not stated), for which the inhibition is -2.51%.

Regarding `CC1=C(C(=O)OCC2CCCCC2)C(c2ccc(F)cc2)NC(=O)N1` (configuration not stated), the inhibition was 0.63%.

On to `O=C(CCN1CCCO1)N1CCCC(N2CCN(c3cccc(C(F)(F)F)c3)CC2)C1` (configuration not stated), for which the inhibition is 4.25%.

Consider `COc1ccc(CC(=O)Nc2nc(-c3ccc(F)c(F)c3)cs2)cc1OC`, for which the inhibition is -13.7%.

Take `O=C1C=C(c2cccc(Cl)c2)C[C@@H](c2ccc(F)cc2)C1`: the inhibition was 0.27%.

As for `CCOc1ccc(NC(=O)CN(C)C(=O)CCSc2ccc(F)cc2)cc1OCC`, the inhibition was 6.29%.

For the molecule `CCOC(=O)CSc1nnc(-c2ccc([N+](=O)[O-])cc2)o1`, the inhibition was -0.42%.

For the molecule `O=C(c1cc(-c2ccc(F)cc2)on1)N1CCN(c2ccc(F)cc2)CC1`, the inhibition is 8.86%.

As to `O=C(C(c1ccccc1)c1ccccc1)N1CCN(CC(O)COc2ccccc2)CC1` (configuration not stated), the inhibition was 1.24%.

For the molecule `COc1ccc(-c2nc(CS(=O)CC(=O)NCc3ccccn3)c(C)o2)cc1` (configuration not stated), the inhibition was 27.8% (active).

As for `COc1cc(C(=O)NCc2ccc3c(c2)cc(C)n3C)cc(OC)c1OC`, the inhibition was 6.1%.

For `O=C1C2C3C=CC(C3)C2C(=O)N1c1ccc(-c2nc3ccccc3c(=O)o2)cc1` (configuration not stated), the inhibition is 1.58%.

Regarding `COc1ccc(-c2nc(CS(=O)CC(=O)NCc3ccccc3)c(C)o2)cc1OC` (configuration not stated), the inhibition was 0.93%.

(Values after PubChem BioAssay AID2177 (The Scripps Research Institute Molecular Screening Center, 2009).)
